Bioassay records: PubChem BioAssay, National Center for Advancing Translational Sciences (NCATS)
In the library only some 8.1% were active in any assay of this set; here they are far more common.
MCF10A rerep = inducers of DNA re-replication in MCF 10A breast cells. MCF 10A DNA re-replication, Hoechst nuclear intensity, 48 h. Potency, µM (doses to about 46.1 µM), for the others: at the top dose activity, positive = re-replication, usual class: activators. hit rate 2.9% among 350,000; also: % of control where 0% means no effect; nearly all actives have a fitted effect of over 50% in size
SW480 rereplic = induces DNA re-replication in SW480 colon adenocarcinoma cells; hit rate 1.8% among 340,000; SW480 DNA re-replication, Hoechst DNA content imaging, 48 h; Potency, µM (doses to about 46.1 µM), for inactives: at the top dose re-replication activation, hits mostly activators; also: % of control where 0% means no effect; nearly all actives have a fitted effect of over 55% in size
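Compounds, transferred as 23 nL by pin tool, were incubated with cells for 48 hr; DNA content per nucleus was then quantified by Hoechst staining and fluorescence plate imaging.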
KB-V1 MDR tox = kills drug-selected multidrug resistant KB-V1 cells; hit rate 3.4% among 400,000; AID 1347076; KB-V1 MDR cells viability, CellTiter-Glo, 72 h; Potency, µM (highest dose often 46.1 µM), hits mostly cytotoxic; also: % is scaled to controls: 0 for no effect and ±100 for the full control effect; nearly all actives have a fitted effect of over 60% in size
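Readout: CellTiter-Glo luminescence, 10 min after addition. Cells: KB-V1 MDR subline, 72 h at 37 degrees C with compound. Analysis: corrected, normalized data fitted to concentration-effect curves.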
KB-3-1 cytotox = KB-3-1 parental cell cytotoxicity; KB-3-1 viability, CellTiter-Glo ATP luminescence, 72 h; Potency, µM (doses to about 46.1 µM), hits mostly cytotoxic; hit rate 1.4% among 400,000; AID 1347075; also: % is scaled to controls: 0 for no effect and ±100 for the full control effect; nearly all actives have a fitted effect of over 60% in size
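Parental KB-3-1 viability, qHTS format: 72 h compound exposure, 37 °C; CellTiter-Glo; media-only wells and DMSO plates as controls; concentration-effect fits on corrected data.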
ELG1 DNA repair = ELG1-dependent DNA repair inhibition; Potency, µM (top dose mostly 46.1 µM), inactives show at the highest dose activity change, negative = inhibition, usual class: inhibitors; HEK293T ELG1-luciferase reporter, luminescence, 16 h; DNA damage induced by 5-fluorouridine; hit rate 2.3% among 330,000; also: % is scaled to controls: 0 for no effect and ±100 for the full control effect; nearly all actives have a fitted effect of over 55% in size
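In this reporter screen, reduction of luminescence relative to DMSO vehicle indicated activity. Compounds and 5-fluorouridine were added together to 2,000 cells per well, incubated for 16 hr at 37 °C, then developed with ONE-Glo.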
Numbers without * were called inactive; i = inactive; ? = inconclusive; / = no result given; ! = not active in a repeat; [ ] = remark or other dose. Calls follow the shape of the dose curve; as a rule, active = well fitted curve in the direction sought with a large enough effect; inconclusive = small, poorly fitted or top-dose-only effect, or another doubt; inactive = no such curve, though single readings can be large; an effect the other way counts as inactive or inconclusive. Potency is read from the fitted curve at half-maximal effect.

SMILES	MCF10A rerep	SW480 rereplic	KB-V1 MDR tox	KB-3-1 cytotox	ELG1 DNA repair
CC1CCN(S(=O)(=O)N2CCC(C(=O)NC(C)c3ccccc3)CC2)CC1 (stereo not drawn)	/	/	?	i	/
Cc1cccc(N2CCN(S(=O)(=O)c3csc(C(N)=O)c3)CC2)c1C	/	/	i	21µM*	/
Cc1cc(C(=O)CN2CCN(CC(=O)Nc3ccc(F)cc3)CC2)c(C)n1C1CC1	6%	-8%	?	i	-8%
COc1ccc(NC(=O)c2cc(-c3ccc(F)cc3OC)n[nH]2)c(C)c1	/	/	i	i	/
COc1ccc(NC(=O)[C@H](C)NS(=O)(=O)c2ccc(NC(C)=O)cc2)cc1Cl	/	/	i	i	/
COc1ccc(CN2CCN(C(=O)CCC(=O)Nc3nnc(CC(C)C)s3)CC2)cc1F	-9%	-20%	i	i	5.8µM*
CCOc1ccc(N(CC(=O)NCCc2ccccc2)C(=O)CCC(=O)Nc2nccs2)cc1	7%	-5%	i	i	-11%
Cc1onc(-c2ccccc2)c1C(=O)OCCOc1cccc(Cl)c1	21µM*	6.5µM*	i	?	-15%
Cc1ccc(N2C(=O)CSC23C(=O)N(CC(=O)Nc2ccc(C(C)C)cc2)c2ccccc23)cc1C (stereo not drawn)	/	/	i	i	/
COc1ccc(OCc2cc(/C=N\NC(=O)c3ccccc3)ccc2OC)cc1	8.2µM*	15µM*	?	6.5µM*	?
COc1ccc(NC(=O)C2Cc3c(-c4cccc(NC(C)=O)c4)ccnc3O2)cc1 (stereo not drawn)	/	/	?	4.1µM*	/
CCC(C(=O)N(C)Cc1ccccc1)n1nc(C)c2sc3ccccc3c2c1=O (stereo not drawn)	/	/	i	i	/
CCCCCC[N+](C)(C)CCSSCC[N+](C)(C)CCCCCC	6%	-4%	i	i	3%
CC(NCCN(C)C)C1CCC2C3CCc4cc(O)ccc4C3CCC12C (stereo not drawn)	28%	?	?	i	/
Cc1ccc(-c2c[n+](CC(=O)Nc3c(C)cccc3C)c3n2CCC3)cc1	1%	-5%	i	i	?
COc1ccc(C(=O)Nc2nc3ccccc3[nH]2)cc1OC	-18%	-3%	i	i	?
CC1=C/C(=N\OS(=O)(=O)c2ccccc2)C(C)=CC1=O	4µM*	4.1µM*	5.8µM*	13µM*	?
Cc1nc(-c2cccc(F)c2)sc1CCNC(=O)C(=O)Nc1ccc2c(c1)OCO2	/	/	i	i	/
COc1ccc(NC(=O)CN(C)C(=O)CCSc2ccc(F)cc2)cc1	8%	0%	?	i	-27%
COc1ccc(OC2C(=O)N(c3cc(C)ccc3C)C2c2ccc(OC)c(OC)c2)cc1 (stereo not drawn)	0%	/	?	i	18µM*
C/C(=N\NC(=O)CCCNc1ccc(C)cc1)c1ccccn1	?	?	6.5µM*	i	0%
CCOc1cc(N2CCOCC2)c(OCC)cc1NC(=O)c1cccc(S(=O)(=O)N2CCOCC2)c1	6%	0%	15µM*	i	16µM*
CN1CCN(C(=O)CCNC(=O)Cn2ccc3ccccc3c2=O)CC1	3%	0%	i	i	-11%
O=C(Nc1ccn(Cc2c(F)c(F)cc(F)c2F)n1)c1ccc(COc2ccc(Cl)cc2Cl)o1	19%	3%	8.2µM*	i	?
C=CCOc1ccc(/C=N/NC(C)=O)cc1OCC	3%	-3%	i	i	4%
SMILES	MCF10A rerep	SW480 rereplic	KB-V1 MDR tox	KB-3-1 cytotox	ELG1 DNA repair
Cc1cc(-c2ccccc2)nc(N/N=C/c2ccccc2)n1	21%	12%	i	i	?
COc1cc2c(cc1OC)C(c1ccc(-c3ccc(Cl)c(Cl)c3)o1)=NCC2	2.3µM*	18µM*	?	16µM*!	15µM*
CCOC(=O)c1sc(Nc2nc(C)cc(OC)n2)nc1C	10%	-6%	i	i	-20%
CC(=O)c1c(C)[nH]c(C(=O)OCC(=O)Nc2cc(S(=O)(=O)N3CCCC3)ccc2Cl)c1C	-63%	54%	13µM*	?	16µM*
CC1(C)C(C=C(Cl)Cl)C1C(=O)N(Cc1ccccc1Cl)C1CCS(=O)(=O)C1 (stereo not drawn)	9%	0%	15µM*	i	-5%
O=C([C@H]1O[C@@H](n2ccc(=O)[nH]c2=O)[C@H](O)[C@@H]1O)N1CCC(F)(F)CC1	/	/	i	i	/
COc1cc(S(=O)(=O)Nc2ccccc2N2CCCCC2)ccc1NC(C)=O	18µM*	?	i	i	0%
CCOCCCN(Cc1ccco1)C(=O)c1cc2c(=O)[nH]c3ccc(C)cc3c2s1	?	17%	?	?	16µM*
CC(C)CN(C(=O)c1ccc(Br)o1)C1CCS(=O)(=O)C1 (stereo not drawn)	4%	-5%	i	?	9%
Cc1sc2ncnc(SCC(=O)c3ccc4c(c3)OCCO4)c2c1-c1ccccc1	12%	/	16µM*	i	10µM*
O=C(c1ccc2c(=O)n(-c3ccccc3)c(=O)[nH]c2c1)N1CCN(c2ccc(F)cc2)CC1	11%	-14%	i	i	?
Cc1ccc(-n2c(SCC(=O)c3c(N)n(C)c(=O)n(C)c3=O)nc3sc4c(c3c2=O)CCCC4)c(C)c1	?	-4%	21µM*	?	?
CCC(Sc1nc2ccccc2c2nc(CCc3c(C)n[nH]c3C)nn12)C(=O)Nc1ccc(OC)cc1 (stereo not drawn)	/	/	i	i	/
Cc1ccc(S(=O)(=O)N2CCN(CC(=O)NC3CCCc4ccccc43)CC2)c(C)c1 (stereo not drawn)	21%	?	4.1µM*	i	?
Cc1ccc(-n2[nH]c(C)c(/C=N/NC(=O)c3ccc(O)cc3O)c2=O)cc1	2%	8.2µM*	i	i	-1%
Cc1cccc(OCC(=O)N(Cc2cccs2)c2ccc(Cl)cc2)c1C	/	/	?	i	/
COc1ccc(-c2noc(CSc3nnc(-c4ccccc4)n3C)n2)cc1	2%	-2%	15µM*!	i	0%
Cc1cc(=O)oc2cc(OCCc3ccccc3)ccc12	10%	-2%	i	21µM*	?
O=C(Nc1cccc(Br)c1)c1cc(S(=O)(=O)N2CCOCC2)cs1	?	-26%	?	i	16µM*
O=C(CSc1nc2sc3c(c2c(=O)n1-c1ccccc1)CCCC3)NCc1ccco1	?	?	i	i	-1%
CCSc1nc2c(c(=O)[nH]c(=O)n2C)n1C/C=C(/C)Cl	6%	0%	i	i	8%
Cc1cccc(OCC(=O)N2CCN(C(=O)COc3ccc(Cl)cc3)CC2)c1	5%	-5%	?	i	-15%
O=C(C[n+]1ccncc1)c1cccc2ccccc12	/	/	?	i	/
Cc1cccc(N2CCN(C(=O)c3cc(S(=O)(=O)N4CCOCC4)cn3C)CC2)c1C	?	-2%	i	i	-3%
Cc1ccc2nc(-c3ccc(NC(=S)NC4CC(C)(C)NC(C)(C)C4)cc3)sc2c1	29µM*	?	i	?	?
CN=C1S/C(=C\c2cc(C)n(-c3ccccc3F)c2C)C(=O)N1C	21µM*	4%	i	i	?
Cc1ccc(SCCNC(=S)Nc2ccccc2)cc1	9%	0%	i	i	/
